MITF act: activators of MITF-driven TRPM1 promoter reporter, primary screen, cell-based, SK-MEL-5, luciferase, single point; SK-MEL-5 TRPM1-promoter luciferase, 24 h; % of positive control, neutral wells = 0; activation, % at 12.5 µM; 0.75% of 300,000 active; AID 588334, 2011;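 active = mean activation of at least 80% with every replicate also reaching 80%; inconclusive = mean reaches 80% but some replicate falls short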
FXN GAA850 act: FXN promoter activators, primary screen, cell-based, luciferase luminescence, HEK293 lucGAA850. HEK293 lucGAA850 FXN promoter luciferase reporter, 24 h; percent of 10 µM SAHA response. activation, % at 6 µM. 0.56% of 360,000 active. AID 540364, 2011;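 active = activation above the average of all compounds screened plus 3 SD, cutoff fixed separately per campaign, cut at about 7.5% in these data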
esBAF inh: Bmi1 luciferase reporter increase in mESCs, primary screen, esBAF inhibitor project, mouse ES cells, Bmi1 luciferase knock-in, single point. 24 h; 100% = twice the neutral-well signal. reporter increase, % at 12.5 µM. 2% of 350,000 active. AID 602393, 2012; in the data active = activation above about 40%; inconclusive = no clear call, values can overlap the other calls;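 also: a rise in the Bmi1 reporter signal indicates esBAF inhibition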
Wnt bcat act: Wnt/beta-catenin pathway activators, primary screen, cell-based, plate reader, single point; Wnt/beta-catenin reporter cell assay, activator; activation, % at 9.35 µM; 1.2% of 300,000 active; in the data active = activation above about 30%, passing the limit was not always enough; inconclusive = no clear call, values can overlap the other calls
Each line names hits and unclear results; the compound was inactive in the other large screens. Hits are enriched below; roughly 2.8% of the tested compounds scored in any of these assays.

COc1ccc(Cc2nc(-c3ccccn3)no2)cc1	none (no result: esBAF inh)
COCC(=O)N(C)C[C@H]1Oc2ncc(C#Cc3ccc(OC)cc3)cc2C(=O)N([C@@H](C)CO)C[C@@H]1C	none (no result: MITF act, FXN GAA850 act, Wnt bcat act)
COCc1cn(CC[C@@H]2CC[C@@H](NC(=O)CCN3CCCCC3)[C@H](CO)O2)nn1	none (no result: MITF act, FXN GAA850 act, Wnt bcat act)
CC(=O)Nc1ccc2c(c1)C(=O)N(C)[C@@H]1CC[C@H](CC(=O)Nc3cn(C)nc3C)O[C@@H]1CO2	none (no result: MITF act, FXN GAA850 act, Wnt bcat act)
CC(=O)Nc1ccc(-c2nnc(SCC(=O)Nc3ccc4c(c3)oc3ccccc34)n2C)cc1	esBAF inh 53 (no result: MITF act)
COc1ccc(-c2cc3ccccc3oc2=O)cc1NC(=O)c1ccc([N+](=O)[O-])o1	esBAF inh 42 (no result: Wnt bcat act)
O=C(Cc1ccc(F)cc1)Nc1nccs1	none
Nc1c(C(=O)NC2CCCCC2)nsc1C(=O)OCC(=O)NC1CCCCC1	none (no result: MITF act, Wnt bcat act)
C=CCNc1nc(-c2ccc3c(c2)OCCO3)cs1	Wnt bcat act 42
CCCCn1c(-c2ccco2)n[nH]c1=S	none (no result: esBAF inh)
Cc1ccc(NC(=O)c2ccc(OCC3CCCO3)cc2)c(C)c1 (stereo unspecified)	none (no result: esBAF inh, Wnt bcat act)
COc1cc(Cl)c(C)cc1NC(=O)COc1ccc(C)nc1[N+](=O)[O-]	MITF act 99.2, esBAF inh 80.7
Cc1cccc(C)c1OCc1cc(C(=O)N2CCC(c3ccccc3)CC2)no1	none
N=c1c2c(ncn1CCCO)Oc1c(ccc3ccccc13)C2c1ccccc1 (stereo unspecified)	Wnt bcat act 42 (no result: esBAF inh)
O=C(Nc1ccc(N2CCOCC2)c(F)c1)c1cccs1	MITF act 110, Wnt bcat act inconclusive
Cc1ccc(S(=O)(=O)N[C@H]2CC[C@@H](CCNC(=O)Nc3ccc(Cl)cc3)O[C@@H]2CO)cc1	none (no result: MITF act, FXN GAA850 act, Wnt bcat act)
O=C(Nc1ccc(CN2CCOCC2)cc1)c1ccc2ccccc2c1	esBAF inh 61
COc1ccc(C(=O)Nc2ccc(C(F)(F)F)n(C)c2=O)cc1	Wnt bcat act 63 (no result: esBAF inh)
O=C(N/C=C/c1ccccc1)c1ccccc1	MITF act 109, Wnt bcat act 41 (no result: esBAF inh)
Cc1ccc(S(=O)(=O)N(C)C[C@H]2Oc3ncc(-c4ccccc4)cc3C(=O)N([C@H](C)CO)C[C@H]2C)cc1	none (no result: MITF act, FXN GAA850 act, Wnt bcat act)
Nc1ccc(N=Nc2ccccc2)c2ccccc12	none
COc1ccc(NC(=O)Nc2ccc3c(c2)C(=O)N([C@@H](C)CO)C[C@H](C)[C@H](CN(C)C(=O)Nc2c(C)noc2C)O3)cc1	none (no result: MITF act, FXN GAA850 act, Wnt bcat act)
S=C(NCCc1ccc(Cl)cc1)NC1CCCC1	none (no result: esBAF inh)
CN1CCN(C(=O)C[C@H]2C=C[C@H](NS(=O)(=O)c3cccc(F)c3)[C@H](CO)O2)CC1	none (no result: MITF act, FXN GAA850 act, Wnt bcat act)
CCCn1c(=O)[nH]c(=O)c2c(C(F)(F)F)cc(-c3ccc(C)cc3)nc21	none (no result: esBAF inh)
C[C@H]1CN([C@@H](C)CO)C(=O)CCCn2nncc2CO[C@H]1CN(C)Cc1ccc2cccnc2c1	none (no result: MITF act, FXN GAA850 act, Wnt bcat act)
Cc1noc(C)c1-c1csc(N2CCC(C(N)=O)CC2)n1	esBAF inh 74
COc1ccc(NC(=O)Nc2ccc3c(c2)CC(=O)N([C@H](C)CO)C[C@@H](C)[C@H](CN(C)Cc2ccc(-c4ccccc4)cc2)O3)cc1	none (no result: MITF act, FXN GAA850 act, Wnt bcat act)
CC(C)NC(=O)Nc1ccc2c(c1)C(=O)N([C@H](C)CO)C[C@H](C)[C@@H](CN(C)Cc1ccc(Oc3ccccc3)cc1)O2	none (no result: MITF act, FXN GAA850 act, Wnt bcat act)
O=C(Nc1nccs1)c1ccc(-c2ccccc2[N+](=O)[O-])o1	esBAF inh 86.2, Wnt bcat act 35.1
O=C(Nc1ccc(Oc2cccnc2)cc1)c1ccccc1F	esBAF inh 60
Cc1ccc(C)c(S(=O)(=O)NC(C)C(=O)Nc2ccc(-c3nc4ccccc4s3)cc2)c1 (stereo unspecified)	esBAF inh 52
O=C(N/N=C/c1ccc(Br)s1)c1cccs1	none (no result: MITF act, esBAF inh)
Cc1nnc(-c2ccccc2)[nH]c1=O	none
Cc1cccc(OCCn2c(=O)sc3ccccc32)c1	MITF act 91, esBAF inh 68 (no result: Wnt bcat act)
CN1C(=O)c2cc(NC(=O)c3ccccc3)ccc2OC[C@H]2O[C@@H](CC(=O)NC3CCCC3)CC[C@@H]21	none (no result: MITF act, FXN GAA850 act, Wnt bcat act)
Clc1ccc(OCc2nnc(-c3ccccc3Br)o2)cc1	none (no result: Wnt bcat act)
CCC(=O)Nc1cccc(NC(=O)c2ccccc2Cl)c1	none (no result: esBAF inh)
CC(C)c1cn(CC[C@@H]2CC[C@@H](NC(=O)C3CCCC3)[C@@H](CO)O2)nn1	none (no result: MITF act, FXN GAA850 act, Wnt bcat act)
O=C(c1ccccc1)c1ccc(N2CCOCC2)c(F)c1	esBAF inh 58
CCCOC(=O)c1ccc(NC(=O)c2cnccn2)cc1	esBAF inh 59.2 (no result: Wnt bcat act)
O=C(/C=C1\OCc2ccccc21)c1ccccc1	Wnt bcat act 45.2 (no result: MITF act, FXN GAA850 act, esBAF inh)
O=C(Nc1ccncc1)Nc1ccccn1	none (no result: Wnt bcat act)
CCCCN(C)C(=O)c1cc2cc3cc(OC)ccc3nc2o1	Wnt bcat act 44.4 (no result: esBAF inh)
O=C(Nc1ccc(Cl)c(S(=O)(=O)N2CCOCC2)c1)c1cc2ccccc2oc1=O	esBAF inh 82
O=[N+]([O-])c1ccc(N/N=C/c2c[nH]c3ccccc23)cc1	none
Cc1ccc2sc(-c3ccc(NC(=O)CCN4C(=O)c5ccccc5C4=O)cc3)nc2c1	Wnt bcat act 73 (no result: MITF act, FXN GAA850 act, esBAF inh)
CCN(CC)S(=O)(=O)c1cccc(C(=O)Nc2ccc(Cl)cn2)c1	none (no result: MITF act)
C[C@H]1CN([C@@H](C)CO)C(=O)Cc2cc(NC(=O)NC3CCCCC3)ccc2O[C@@H]1CN(C)C(=O)Nc1ccc(C(F)(F)F)cc1	none (no result: MITF act, FXN GAA850 act, Wnt bcat act)
Cc1occc1C(=O)N/N=C/c1ccc2c(c1)OCO2	Wnt bcat act 38
Cc1cccc(NC(=S)NC(=O)c2ccc(Br)o2)c1C	none (no result: esBAF inh)
C=CCn1c(SCC(=O)NC(N)=O)nnc1-c1cc2c(s1)CCC(CC)C2 (stereo unspecified)	none (no result: esBAF inh)
O=C(N[C@@H]1CC[C@H](CCNS(=O)(=O)c2ccc(Cl)cc2)O[C@@H]1CO)c1cccc(F)c1	none (no result: MITF act, FXN GAA850 act, Wnt bcat act)
CSc1ccc(CN(C)C(=O)c2cc(=O)c3ccccc3o2)cc1	none
CSc1ccc(CN(C)C(=O)c2cc3ccccc3o2)cc1	esBAF inh 57.5
CCCC(=O)Nc1nc2ccc(OC)cc2s1	esBAF inh 58, Wnt bcat act inconclusive
O=C(C[C@H]1CC[C@@H](NC(=O)NC2CCCCC2)[C@@H](CO)O1)NCc1ccc(Cl)cc1	none (no result: MITF act, FXN GAA850 act, Wnt bcat act)

Bioassay records as filed in PubChem BioAssay.
